Laboratory results from the supplement of paper PMC4466140.

Biological target: AgAbp1
Experiment: SPOT peptide array binding signal intensity (averaged, normalized) (arbitrary units (background-subtracted, floor 0; scale differs between SH3 domains)); higher = stronger binding of the SH3 domain to the peptide
Outline: (§1)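 Cellulose membranes carried synthetic 15-mer peptides with cysteines swapped for serines. These were incubated overnight at 4°C with 10 μg/ml of GST-fused SH3 domains from four yeast species in TBS-based blocking buffer. Binding signal, detected with anti-GST antibody and quantified in Genespotter, is the normalized, background-subtracted spot intensity averaged over replicates, in arbitrary units specific to each domain.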

Row | Binder | SPOT peptide array binding signal intensity
1 | KKIRLIFTYPSTVGR | 11

Biological target: AgBbc1
Experiment: as above
Outline: as §1

Row | Binder | SPOT peptide array binding signal intensity
2 | KKIRLIFTYPSTVGR | 22.8

Biological target: AgBem1-D1
Experiment: as above
Outline: as §1

Row | Binder | SPOT peptide array binding signal intensity
3 | KKIRLIFTYPSTVGR | 241

Biological target: AgBzz1-D1
Experiment: as above
Outline: as §1

Row | Binder | SPOT peptide array binding signal intensity
4 | KKIRLIFTYPSTVGR | 22.5

Biological target: AgBzz1-D2
Experiment: as above
Outline: as §1

Row | Binder | SPOT peptide array binding signal intensity
5 | KKIRLIFTYPSTVGR | 50

Biological target: AgCyk3
Experiment: as above
Outline: as §1

Row | Binder | SPOT peptide array binding signal intensity
6 | KKIRLIFTYPSTVGR | 49

Biological target: AgFus1
Experiment: as above
Outline: as §1

Row | Binder | SPOT peptide array binding signal intensity
7 | KKIRLIFTYPSTVGR | 2480

Biological target: AgHof1
Experiment: as above
Outline: as §1

Row | Binder | SPOT peptide array binding signal intensity
8 | KKIRLIFTYPSTVGR | 47

Biological target: AgHse1
Experiment: as above
Outline: as §1

Row | Binder | SPOT peptide array binding signal intensity
9 | KKIRLIFTYPSTVGR | 1210

Biological target: AgLsb1
Experiment: as above
Outline: as §1

Row | Binder | SPOT peptide array binding signal intensity
10 | KKIRLIFTYPSTVGR | 58.8

Biological target: AgLsb4
Experiment: as above
Outline: as §1

Row | Binder | SPOT peptide array binding signal intensity
11 | KKIRLIFTYPSTVGR | 577

Biological target: AgMyo5
Experiment: as above
Outline: as §1

Row | Binder | SPOT peptide array binding signal intensity
12 | KKIRLIFTYPSTVGR | 2.5

Biological target: AgNbp2
Experiment: as above
Outline: as §1

Row | Binder | SPOT peptide array binding signal intensity
13 | KKIRLIFTYPSTVGR | 688

Biological target: AgRvs167
Experiment: as above
Outline: as §1

Row | Binder | SPOT peptide array binding signal intensity
14 | KKIRLIFTYPSTVGR | 6.17

Biological target: AgSho1
Experiment: as above
Outline: as §1

Row | Binder | SPOT peptide array binding signal intensity
15 | KKIRLIFTYPSTVGR | 426

Biological target: AgSla1-D1-D2
Experiment: as above
Outline: as §1

Row | Binder | SPOT peptide array binding signal intensity
16 | KKIRLIFTYPSTVGR | 428

Biological target: AgSla1-D3
Experiment: as above
Outline: as §1

Row | Binder | SPOT peptide array binding signal intensity
17 | KKIRLIFTYPSTVGR | 4.5

Biological target: CaAbp1-D1
Experiment: as above
Outline: as §1

Row | Binder | SPOT peptide array binding signal intensity
18 | KKIRLIFTYPSTVGR | 504

Biological target: CaAbp1-D2
Experiment: as above
Outline: as §1

Row | Binder | SPOT peptide array binding signal intensity
19 | KKIRLIFTYPSTVGR | 268

Biological target: CaBbc1
Experiment: as above
Outline: as §1

Row | Binder | SPOT peptide array binding signal intensity
20 | KKIRLIFTYPSTVGR | 86.8

Biological target: CaBem1-D1
Experiment: as above
Outline: as §1

Row | Binder | SPOT peptide array binding signal intensity
21 | KKIRLIFTYPSTVGR | 73.5

Biological target: CaBzz1-D1
Experiment: as above
Outline: as §1

Row | Binder | SPOT peptide array binding signal intensity
22 | KKIRLIFTYPSTVGR | 142

Biological target: CaBzz1-D2
Experiment: as above
Outline: as §1

Row | Binder | SPOT peptide array binding signal intensity
23 | KKIRLIFTYPSTVGR | 99.2

Biological target: CaCyk3
Experiment: as above
Outline: as §1

Row | Binder | SPOT peptide array binding signal intensity
24 | KKIRLIFTYPSTVGR | 118

Biological target: CaFus1
Experiment: as above
Outline: as §1

Row | Binder | SPOT peptide array binding signal intensity
25 | KKIRLIFTYPSTVGR | 4650

Biological target: CaHof1
Experiment: as above
Outline: as §1

Row | Binder | SPOT peptide array binding signal intensity
26 | KKIRLIFTYPSTVGR | 2.25

Biological target: CaHse1
Experiment: as above
Outline: as §1

Row | Binder | SPOT peptide array binding signal intensity
27 | KKIRLIFTYPSTVGR | 282

Biological target: CaLsb1
Experiment: as above
Outline: as §1

Row | Binder | SPOT peptide array binding signal intensity
28 | KKIRLIFTYPSTVGR | 79.2

Biological target: CaLsb4
Experiment: as above
Outline: as §1

Row | Binder | SPOT peptide array binding signal intensity
29 | KKIRLIFTYPSTVGR | 354

Biological target: CaMyo5
Experiment: as above
Outline: as §1

Row | Binder | SPOT peptide array binding signal intensity
30 | KKIRLIFTYPSTVGR | 77.2

Biological target: CaNbp2
Experiment: as above
Outline: as §1

Row | Binder | SPOT peptide array binding signal intensity
31 | KKIRLIFTYPSTVGR | 966

Biological target: CaRvs167
Experiment: as above
Outline: as §1

Row | Binder | SPOT peptide array binding signal intensity
32 | KKIRLIFTYPSTVGR | 274

Biological target: CaRvs167-3
Experiment: as above
Outline: as §1

Row | Binder | SPOT peptide array binding signal intensity
33 | KKIRLIFTYPSTVGR | 2180

Biological target: CaSho1
Experiment: as above
Outline: as §1

Row | Binder | SPOT peptide array binding signal intensity
34 | KKIRLIFTYPSTVGR | 1570

Biological target: CaSla1-D1-D2
Experiment: as above
Outline: as §1

Row | Binder | SPOT peptide array binding signal intensity
35 | KKIRLIFTYPSTVGR | 21

Biological target: CaSla1-D3
Experiment: as above
Outline: as §1

Row | Binder | SPOT peptide array binding signal intensity
36 | KKIRLIFTYPSTVGR | 487

Biological target: ScAbp1
Experiment: as above
Outline: as §1

Row | Binder | SPOT peptide array binding signal intensity
37 | KKIRLIFTYPSTVGR | 15

Biological target: ScBbc1
Experiment: as above
Outline: as §1

Row | Binder | SPOT peptide array binding signal intensity
38 | KKIRLIFTYPSTVGR | 4.75

Biological target: ScBem1-D1
Experiment: as above
Outline: as §1

Row | Binder | SPOT peptide array binding signal intensity
39 | KKIRLIFTYPSTVGR | 19

Biological target: ScBzz1-D1
Experiment: as above
Outline: as §1

Row | Binder | SPOT peptide array binding signal intensity
40 | KKIRLIFTYPSTVGR | 23

Biological target: ScBzz1-D2
Experiment: as above
Outline: as §1

Row | Binder | SPOT peptide array binding signal intensity
41 | KKIRLIFTYPSTVGR | 325

Biological target: ScCyk3
Experiment: as above
Outline: as §1

Row | Binder | SPOT peptide array binding signal intensity
42 | KKIRLIFTYPSTVGR | 210

Biological target: ScFus1
Experiment: as above
Outline: as §1

Row | Binder | SPOT peptide array binding signal intensity
43 | KKIRLIFTYPSTVGR | 3720

Biological target: ScHof1
Experiment: as above
Outline: as §1

Row | Binder | SPOT peptide array binding signal intensity
44 | KKIRLIFTYPSTVGR | 1.75

Biological target: ScHse1
Experiment: as above
Outline: as §1

Row | Binder | SPOT peptide array binding signal intensity
45 | KKIRLIFTYPSTVGR | 1750

Biological target: ScLsb1
Experiment: as above
Outline: as §1

Row | Binder | SPOT peptide array binding signal intensity
46 | KKIRLIFTYPSTVGR | 32

Biological target: ScLsb2
Experiment: as above
Outline: as §1

Row | Binder | SPOT peptide array binding signal intensity
47 | KKIRLIFTYPSTVGR | 5

Biological target: ScLsb3
Experiment: as above
Outline: as §1

Row | Binder | SPOT peptide array binding signal intensity
48 | KKIRLIFTYPSTVGR | 389

Biological target: ScLsb4
Experiment: as above
Outline: as §1

Row | Binder | SPOT peptide array binding signal intensity
49 | KKIRLIFTYPSTVGR | 60

Biological target: ScMyo3
Experiment: as above
Outline: as §1

Row | Binder | SPOT peptide array binding signal intensity
50 | KKIRLIFTYPSTVGR | 4

Biological target: ScMyo5
Experiment: as above
Outline: as §1

Row | Binder | SPOT peptide array binding signal intensity
51 | KKIRLIFTYPSTVGR | 5

Biological target: ScNbp2
Experiment: as above
Outline: as §1

Row | Binder | SPOT peptide array binding signal intensity
52 | KKIRLIFTYPSTVGR | 744

Biological target: ScPex13
Experiment: as above
Outline: as §1

Row | Binder | SPOT peptide array binding signal intensity
53 | KKIRLIFTYPSTVGR | 14.5

Biological target: ScRvs167
Experiment: as above
Outline: as §1

Row | Binder | SPOT peptide array binding signal intensity
54 | KKIRLIFTYPSTVGR | 26.2

Biological target: ScSho1
Experiment: as above
Outline: as §1

Row | Binder | SPOT peptide array binding signal intensity
55 | KKIRLIFTYPSTVGR | 2150

Biological target: ScSla1-D1-D2
Experiment: as above
Outline: as §1

Row | Binder | SPOT peptide array binding signal intensity
56 | KKIRLIFTYPSTVGR | 83.5

Biological target: ScSla1-D3
Experiment: as above
Outline: as §1

Row | Binder | SPOT peptide array binding signal intensity
57 | KKIRLIFTYPSTVGR | 57.8

Biological target: SpAbp1-D1
Experiment: as above
Outline: as §1

Row | Binder | SPOT peptide array binding signal intensity
58 | KKIRLIFTYPSTVGR | 132

Biological target: SpBbc1
Experiment: as above
Outline: as §1

Row | Binder | SPOT peptide array binding signal intensity
59 | KKIRLIFTYPSTVGR | 41

Biological target: SpBzz1-D1
Experiment: as above
Outline: as §1

Row | Binder | SPOT peptide array binding signal intensity
60 | KKIRLIFTYPSTVGR | 133

Biological target: SpBzz1-D2
Experiment: as above
Outline: as §1

Row | Binder | SPOT peptide array binding signal intensity
61 | KKIRLIFTYPSTVGR | 0.5

Biological target: SpCyk3
Experiment: as above
Outline: as §1

Row | Binder | SPOT peptide array binding signal intensity
62 | KKIRLIFTYPSTVGR | 92

Biological target: SpHof1
Experiment: as above
Outline: as §1

Row | Binder | SPOT peptide array binding signal intensity
63 | KKIRLIFTYPSTVGR | 315

Biological target: SpHof1-2
Experiment: as above
Outline: as §1

Row | Binder | SPOT peptide array binding signal intensity
64 | KKIRLIFTYPSTVGR | 91

Biological target: SpHof1-3
Experiment: as above
Outline: as §1

Row | Binder | SPOT peptide array binding signal intensity
65 | KKIRLIFTYPSTVGR | 872

Biological target: SpHse1
Experiment: as above
Outline: as §1

Row | Binder | SPOT peptide array binding signal intensity
66 | KKIRLIFTYPSTVGR | 910

Biological target: SpLsb1
Experiment: as above
Outline: as §1

Row | Binder | SPOT peptide array binding signal intensity
67 | KKIRLIFTYPSTVGR | 2

Biological target: SpLsb4
Experiment: as above
Outline: as §1

Row | Binder | SPOT peptide array binding signal intensity
68 | KKIRLIFTYPSTVGR | 210

Biological target: SpMyo1
Experiment: as above
Outline: as §1

Row | Binder | SPOT peptide array binding signal intensity
69 | KKIRLIFTYPSTVGR | 14

Biological target: SpNbp2
Experiment: as above
Outline: as §1

Row | Binder | SPOT peptide array binding signal intensity
70 | KKIRLIFTYPSTVGR | 1780

Biological target: SpPex13
Experiment: as above
Outline: as §1

Row | Binder | SPOT peptide array binding signal intensity
71 | KKIRLIFTYPSTVGR | 24

Biological target: SpRvs167
Experiment: as above
Outline: as §1

Row | Binder | SPOT peptide array binding signal intensity
72 | KKIRLIFTYPSTVGR | 21

Biological target: SpSla1-D1-D2
Experiment: as above
Outline: as §1

Row | Binder | SPOT peptide array binding signal intensity
73 | KKIRLIFTYPSTVGR | 5

Biological target: SpSla1-D3
Experiment: as above
Outline: as §1

Row | Binder | SPOT peptide array binding signal intensity
74 | KKIRLIFTYPSTVGR | 49
